# Assay results: the supplement of paper PMC3334620
# Over roughly 33,000 sequences, “E-score (-0.5 to 0.5)” has its median near -0.035; the highest 2% begin near 0.34. Many of the other results were omitted from the sample, so the highest values are more common in it than they were.
# Target: T1, Mot3 (UniProt P54785)
# T1 sequence: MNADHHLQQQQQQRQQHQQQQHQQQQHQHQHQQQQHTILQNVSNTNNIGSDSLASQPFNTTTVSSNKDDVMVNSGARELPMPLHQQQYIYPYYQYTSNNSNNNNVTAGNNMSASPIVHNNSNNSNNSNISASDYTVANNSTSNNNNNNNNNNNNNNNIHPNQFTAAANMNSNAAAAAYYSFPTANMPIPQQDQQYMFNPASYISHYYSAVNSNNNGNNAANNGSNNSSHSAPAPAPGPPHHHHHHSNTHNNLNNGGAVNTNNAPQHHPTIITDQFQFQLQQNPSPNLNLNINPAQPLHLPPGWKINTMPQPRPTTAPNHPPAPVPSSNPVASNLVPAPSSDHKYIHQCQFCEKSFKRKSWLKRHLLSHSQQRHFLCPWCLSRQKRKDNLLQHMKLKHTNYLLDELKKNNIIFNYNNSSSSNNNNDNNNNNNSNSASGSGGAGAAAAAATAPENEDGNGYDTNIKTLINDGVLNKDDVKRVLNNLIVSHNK
# Test: PBM E-score (8-mer binding enrichment) (E-score (-0.5 to 0.5)); higher = stronger / more preferred TF binding
# Settings: protein concentration: 200 nM; construct: GST-full length
# Procedure: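 Universal 'all 10-mer' protein binding microarrays (Agilent AMADID 015681) probed with GST-tagged S. cerevisiae TFs (full-length or DBD) made by in vitro transcription/translation (PURExpress), about 100-200 nM. Bound TF was detected with fluorescent anti-GST. Each ungapped 8-mer (which stands for itself and its reverse complement) is scored by the PBM enrichment score (E-score), a modified Wilcoxon-Mann-Whitney statistic from -0.5 to +0.5, computed with the Universal PBM Analysis Suite. Scale: above 0.35 generally sequence-specific binding.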
row,Sequence,PBM E-score
1,CATAGGCG,0.0696
2,AACAGCAA,0.0647
3,CAAAGGCA,0.479
4,CCTGCAGC,0.0434
5,GGGCACTA,0.0732
6,CAGTACTG,-0.132
7,ATATTAAA,0.184
8,CCGGGTCC,-0.279
9,GCATTCAC,0.0735
10,CCATTGAA,0.0844
11,CGCCTGAA,0.297
12,ATGGAACA,-0.111
13,CTTTGTAA,0.355
14,TAACATCA,0.25
15,CTCTCTGC,-0.112
16,ATAGGCAG,0.234
17,AAGCACAG,0.0561
18,GTTGTGTA,0.373
19,ATAGGCAA,0.486
20,GCTGTGAA,0.0424
21,GCGACGAA,-0.154
22,TAAGGTGA,-0.0657
23,CCCGTTGA,-0.205
24,CTTTACAC,0.415
25,CGCAGGCA,0.482
26,AACCCACA,0.0686

row,Sequence,PBM E-score
1,CAGTGCGC,-0.292
2,AATTACAG,0.27
3,GCATAGGC,0.166
4,TACAGGGA,0.0536
5,AGTTCCTA,0.433
6,AAGGCGAA,-0.0356
7,GTGTTAAA,0.384
8,CCGTGTGA,0.277
9,GGAGCGCA,-0.281
10,AAGCACTG,-0.0039
11,AGGAAATG,0.262
12,AGGATACA,0.157
13,GAAAGGCC,-0.0302
14,CTGTATTC,0.185
15,CGCGGAAG,-0.172
16,ACTGAGGC,-0.119
17,ACACGGTA,0.34
18,CTAAGGTA,0.226
19,CCGTGTTA,0.376
20,CGACAGGA,0.0979
21,CTTAAGCA,0.104
22,AGGTACCG,0.407
23,CGCGAGAC,-0.11
24,GATCCTCC,-0.303
25,ACCTCAGC,-0.124
26,AGATTACA,0.354

row,Sequence,PBM E-score
1,CTCCGAAC,-0.132
2,TTAAGGAA,0.398
3,AAAAGATG,0.11
4,ACGCTTTG,-0.111
5,CATTTACG,0.201
6,ATGTAAAA,0.415
7,GATTTACA,0.332
8,GCAGGTAA,0.385
9,GCCATGTA,0.383
10,ACAGGTAG,-0.0129
11,TGTACACA,0.34
12,AACTCTCT,-0.19
13,GATGACGC,0.0115
14,AGCCTAAA,0.178
15,ATTGGCAC,-0.068
16,AATTACCA,0.174
17,ATTGCCTG,0.482
18,ACCGGCCG,-0.21
19,GTCTATGA,0.0543
20,GCAATGGA,-0.00402
21,ACATGATA,0.35
22,TTGTTAAA,0.256
23,CCACAGGC,0.194
24,AAAGCGTA,0.0441
25,ATCTGCCC,-0.0711
26,TCTGGTAA,-0.0343

row,Sequence,PBM E-score
1,ATGGCATC,-0.162
2,TGCAGTAA,0.0245
3,AGCGTGTC,0.205
4,GCGGTCAA,-0.0964
5,CTATGTTA,0.329
6,AGGCTGTC,-0.15
7,CTAGCGGA,-0.00619
8,TGGCCACA,-0.096
9,ACATGCGT,0.341
10,CTGTAGGC,0.285
11,CTGCGTAA,0.302
12,CGAAGGTA,0.366
13,GGAGGCCC,-0.266
14,AGAAACGA,0.0178
15,GTTCCTAA,0.431
16,GCTCCCCC,-0.288
17,AGTAGGCA,0.481
18,ACAACATC,0.195
19,TGTTAAAA,0.343
20,AGGAAATA,0.368
21,CTCATGTA,0.359
22,AAGGTAAT,0.34
23,ATGAACAT,0.252
24,CCCCCGCA,-0.214
25,AGTGTAAA,0.28
26,GAGGTAAC,-0.0204

row,Sequence,PBM E-score
1,CAGGCAAC,0.489
2,CGATTACG,0.123
3,AAAGGCTT,-0.0548
4,AAACATGG,0.222
5,CCACTACG,-0.0192
6,GATTACTA,0.122
7,GATTACGC,0.23
8,ATCCTGAA,0.0408
9,GAGGTACA,0.192
10,CCTCTTCA,-0.171
11,AGGGGTGG,-0.248
12,AGCGAGAG,-0.117
13,AAGCCACT,-0.172
14,TGATCCAA,-0.071
15,GCGCCTTA,0.31
16,CCAGGGGA,-0.363
17,AACGGTTC,-0.172
18,AAGTTCCG,0.0427
19,CAAACGTG,0.0815
20,AGCGTGAT,-0.153
21,GATGTCGA,0.215
22,ACGCACGG,0.0438
23,CACACACG,0.159
24,CATATGTA,0.318
25,ACGTAAAT,0.272
26,ACATGTAT,0.357

row,Sequence,PBM E-score
1,TGCCTTAA,0.471
2,CCACGGTA,-0.191
3,GTGCGATA,-0.123
4,CGGGCCAC,-0.257
5,CACAGGTG,0.0773
6,CGGCAAGC,-0.0333
7,ATACCTGA,0.0776
8,GCCATGCA,-0.135
9,AGTACCTG,0.378
10,AAAGTAGC,-0.0505
11,AAGTGTAC,0.0824
12,GAAAGGAC,-0.118
13,GCCGTGGA,-0.169
14,AAGTGCCC,-0.177
15,CCTACTCA,-0.046
16,CATGCCTA,0.245
17,ATAGGAAT,-0.00642
18,ACTCAAAA,-0.0489
19,ACGTGTTC,0.221
20,AAGGTACT,0.364
21,ATGGCGGA,-0.302
22,CCTTAAGC,0.0192
23,CACAGACC,0.0761
24,CTTACAGC,0.00061
25,CCCAGGCA,0.461
26,CAATGTAG,0.234

row,Sequence,PBM E-score
1,GTGCATAA,0.084
2,ATACCTTA,-0.0699
3,CAGAAACG,0.0904
4,GGAGGCCA,-0.34
5,CGCAGCCC,-0.265
6,ACTATCCA,-0.204
7,GACCTAAA,-0.086
8,AAATACAG,0.212
9,CCCATGAG,-0.314
10,CTCACACA,-0.0904
11,AATGTAGA,0.221
12,CCTCGAGG,-0.336
13,ACGTAATG,0.348
14,CCAGAACG,-0.0663
15,GCCGTGCC,0.346
16,ATAAAGCA,-0.12
17,AGGAACTC,0.396
18,ATGAAAGC,0.103
19,GGAAGGAA,0.384
20,TATTTACA,0.386
